Reference: PubChem BioAssay
Calls of active or inactive are those of the source.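 Rule for the calls, unless noted: active = z-score of at least 1.8 in each of two replicates, scored against plate mean and spread of sample wells; inactive = the rest.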

Assays:
[1] = survival rescue of mitochondrial mutant cells in low glucose, primary screen, MELAS cybrids, Rieske KO mouse fibroblasts, CellTiter-Glo (AID 1508586;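 active = mean z-score across replicates of 1.96 or higher in either the MELAS or the Rieske mutant cell line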;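 note: test concentration not given here; z relative to plate mean and SD of compound and empty wells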)
[2] = viability rescue of complex I mutant cybrids, primary screen, cell-based, galactose medium, ATP luminescence (AID 1645843); details: complex I mutant cybrid cells, 72 h, stronger effect = higher value;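 note: positive z means more ATP and so rescue of galactose-driven cybrid death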
[3] = MELAS cybrid survival, CellTiter-Glo 48 h, stronger effect = higher value
[4] = Rieske KO mouse fibroblast survival, CellTiter-Glo 72 h

Row | SMILES | z-score [1, 3] | z-score [1, 4] | z-score [2]
1 | CN(C)CCCNC(=O)[C@@H]1C[C@H](CN2CCOCC2)CN(Cc2ccc3ccccc3c2)C1 | -0.234 (inactive) | -0.142 | 0.05 (inactive)
2 | CCOC(=O)c1nn(Cc2ccccn2)c2c1CN(Cc1ccc(NC(C)=O)s1)CC2 | -0.809 (inactive) | -0.0726 | 0.55 (inactive)
3 | COCc1ccc(CN2CCC3(CC2)C(=O)N(C2Cc4ccccc4C2)C(=O)N3CC(C)C)o1 | -0.309 (inactive) | -0.702 | 1.99 (active)
4 | CCCCc1ncc(CN2CCc3c(cc(-c4ccncc4)c(=O)n3C/C=C/c3ccccc3)C2)[nH]1 | -0.405 (inactive) | -0.0119 | -0.41 (inactive)
5 | CC1=C(C(=O)N2CCc3c(c(C(=O)NCc4nccs4)nn3Cc3ccccc3)C2)OCCO1 | -0.132 (inactive) | 0.241 | 0.605 (inactive)
6 | O=C1N[C@@H](CSCc2ccccc2)C(=O)N2CCN(C(=O)Oc3ccccc3)C[C@H]12 | 1.38 (inactive) | -0.171 | -1.57 (inactive)
7 | CCOC(=O)c1nn(CCc2ccc(OC)cc2)c2c1CN(Cc1cccn1-c1ccccn1)CC2 | -0.341 (inactive) | 0.052 | -1.34 (inactive)
8 | CC(C)Cn1nc(C(=O)N2CCCC2)c2c1CCC(NCCc1cccs1)C2 (stereo unspecified) | -0.0921 (inactive) | -0.284 | 0.555 (inactive)
9 | CC(C)CCNc1cc(C(=O)NCCCn2ccnc2)cc(S(=O)(=O)N2CCCC2)c1 | 0.646 (inactive) | -0.386 | -0.97 (inactive)
10 | O=C(Oc1ccccc1)N1CCN2C(=O)[C@@H]3C[C@@H](O)CN3C(=O)[C@H]2C1 | 1.95 (inactive) | -0.267 | -0.655 (inactive)
11 | CCc1cc(C(=O)N2CC(=O)N(Cc3ccc(OC)cc3)CC(OCc3ccncc3)C2)n(C)n1 (stereo unspecified) | -0.128 (inactive) | -0.65 | 0.77 (inactive)
12 | COc1cccc(C(=O)N2CCN3C(=O)[C@@H]4C[C@@H](O)CN4C(=O)[C@H]3C2)c1 | -0.0988 (inactive) | 0.379 | 0.555 (inactive)
13 | CC(C)C[C@H]1NC(=O)[C@H]2CN(C(=O)OCc3ccccc3)CCN2C1=O | -0.0626 (inactive) | -0.118 | -0.205 (inactive)
14 | CC(C)CCNc1cc(C(=O)NCCn2ccnc2)cc(S(=O)(=O)Nc2ccccc2)c1 | -0.318 (inactive) | -0.223 | -0.47 (inactive)
15 | Cc1nc(CN(C)C2CCc3c(c(C(=O)N(C)C)nn3CC3CCCCC3)C2)cs1 (stereo unspecified) | -0.264 (inactive) | -0.141 | 0.725 (inactive)
16 | O=C(NCCn1cncn1)c1cc(-c2ccccc2)cc(S(=O)(=O)N2CCSCC2)c1 | -0.182 (inactive) | 0.272 | 1.56 (inactive)
17 | CCCCNC(=O)[C@@H]1C[C@H](CN2CCOCC2)CN(Cc2ccc(OC)c(OC)c2)C1 | -0.184 (inactive) | 0.521 | 1.15 (inactive)
18 | O=C(c1nn(Cc2ccncc2)c2c1CN(Cc1ccsc1)CC2)N1CCCC1 | -0.1 (inactive) | 0.631 | 0.36 (inactive)
19 | COc1ccc(C(=O)N2CCN3C(=O)[C@H](COCc4ccccc4)NC(=O)[C@H]3C2)cc1 | 1.06 (inactive) | -0.655 | -0.43 (inactive)
20 | CC(C)CNC(=O)[C@@H]1C[C@H](CN2CCOCC2)CN(Cc2ccccc2)C1 | 0.428 (inactive) | 0.562 | 0.12 (inactive)
21 | CCCCNC(=O)[C@@H]1C[C@H](CN2CCOCC2)CN(Cc2ccccc2)C1 | -0.071 (inactive) | -0.282 | -0.205 (inactive)
22 | CN1CCN(S(=O)(=O)c2cc(C(=O)NCC3CCCO3)cc(-c3ccccc3)c2)CC1 (stereo unspecified) | 0.139 (inactive) | 0.37 | -0.515 (inactive)
23 | COCCN1C(=O)N(C(C)C)C(=O)C12CCN(Cc1c(F)cccc1Cl)CC2 | -0.424 (inactive) | -0.375 | 2.07 (inactive)

Row | SMILES | z-score [1, 3] | z-score [1, 4] | z-score [2]
24 | CCn1cc(CN2CCN3C(=O)[C@@H]4C[C@@H](O)CN4C(=O)[C@H]3C2)c(C)n1 | -0.258 (inactive) | -0.193 | -0.705 (inactive)
25 | CC(C)=CCNc1cc(C(=O)NCc2cn3ccccc3n2)cc(S(=O)(=O)NC(C)C)c1 | -0.403 (inactive) | -0.764 | -0.5 (inactive)
26 | CCn1nc(C(=O)N2CCCC2)c2c1CCC(NCCC1=CCCCC1)C2 (stereo unspecified) | 1.1 (inactive) | -0.76 | -1.23 (inactive)
27 | COCCN1C(=O)N(C)C(=O)C12CCN(Cc1cnc(-c3ccccc3)s1)CC2 | -0.0934 (inactive) | -0.895 | -0.285 (inactive)
28 | O=C(NCCn1ccnc1)c1cc(NCC2CC=CCC2)cc(S(=O)(=O)N2CCCC2)c1 (stereo unspecified) | -0.174 (inactive) | -0.234 | -0.94 (inactive)
29 | O=C1N[C@@H](Cc2ccccc2)C(=O)N2CCN(C(=O)c3cccs3)C[C@H]12 | -0.168 (inactive) | -0.046 | -1.15 (inactive)
30 | Cc1csc(-c2cc(C(=O)NCCN3CCCCC3)cc(S(=O)(=O)N3CCOCC3)c2)c1 | 0.0708 (inactive) | -0.233 | -0.485 (inactive)
31 | CCc1nc(CNc2cc(C(=O)N[C@H](C)c3ccc(OC)cc3)cc(S(=O)(=O)N(C)C)c2)c(C)[nH]1 | -0.507 (inactive) | -0.167 | 0.08 (inactive)
32 | CCc1nc(CNc2cc(C(=O)NCc3ccccn3)cc(S(=O)(=O)N3CCCC3)c2)c(C)[nH]1 | -0.302 (inactive) | -0.597 | 0.97 (inactive)
33 | COCc1ccc(C(=O)N2CCc3c(cc(-c4ccncc4)c(=O)n3CCN3CCCCC3)C2)o1 | -0.345 (inactive) | 0.626 | 0.77 (inactive)
34 | Cc1ccc(-c2cc(C(=O)NCc3c(C)nn(C)c3C)cc(S(=O)(=O)N3CCOCC3)c2)s1 | -0.303 (inactive) | -0.219 | 0.42 (inactive)
35 | CCn1nc(C(=O)N2CCCC2)c2c1CCC(N1CCN(c3ccccc3OC)CC1)C2 (stereo unspecified) | -0.423 (inactive) | -0.558 | -0.48 (inactive)
36 | O=C(NCC1CCCO1)[C@@H]1C[C@H](CN2CCOCC2)CN(Cc2ccc3ccccc3c2)C1 (stereo partly specified) | -0.349 (inactive) | -0.753 | 0.17 (inactive)
37 | CCOC(=O)N1CCC(NC2CCc3c(c(C(=O)N(C)C)nn3Cc3ccccc3)C2)CC1 (stereo unspecified) | -0.0814 (inactive) | 0.468 | -0.835 (inactive)
38 | CCN1C(=O)N(C)C(=O)C12CCN(Cc1ccc(Oc3ncccn3)cc1)CC2 | 0.0802 (inactive) | -0.536 | 1.74 (inactive)
39 | CCOC(=O)c1csc(CCNC2CCc3c(c(C(=O)N4CCc5ccccc5C4)nn3C)C2)n1 (stereo unspecified) | -0.249 (inactive) | 0.117 | -1.24 (inactive)
40 | CC(C)CCN1C(=O)N(CCN(C)C)C(=O)C12CCN(Cc1cn(C)c3ccccc13)CC2 | -0.333 (inactive) | -0.689 | 0.81 (inactive)
41 | COc1ccc(CN2C[C@@H](CN3CCOCC3)C[C@@H](C(=O)NCC3CCCO3)C2)cc1OC (stereo partly specified) | 0.0226 (inactive) | 0.461 | 1.14 (inactive)
42 | CC1=C(C(=O)N2CC(=O)N(CC(C)C)CC(OCc3ccccc3)C2)OCCO1 (stereo unspecified) | 0.636 (inactive) | -0.606 | 0.39 (inactive)
43 | CN(C)CCCNC(=O)[C@@H]1C[C@H](CN2CCOCC2)CN(CCc2ccccc2)C1 | -0.339 (inactive) | -0.139 | -0.365 (inactive)
44 | Cc1nc2sccn2c1CN1CCC2(CC1)C(=O)N(CC(C)C)C(=O)N2CCc1ccccc1 | -0.397 (inactive) | -0.675 | 0.34 (inactive)
45 | CC(C)[C@@H]1NC(=O)[C@H]2CN(C(=O)c3ccccc3Cl)CCN2C1=O | -0.296 (inactive) | -0.445 | 1.57 (inactive)
46 | CCCCNC(=O)[C@@H]1C[C@H](CN2CCOCC2)CN(Cc2ccc3ccccc3c2)C1 | 0.321 (inactive) | 0.627 | -0.385 (inactive)

Row | SMILES | z-score [1, 3] | z-score [1, 4] | z-score [2]
47 | CC(C)CN1CC(OCc2cccc(F)c2)CN(Cc2cccn2-c2ncccn2)CC1=O (stereo unspecified) | -0.291 (inactive) | -0.624 | 0.085 (inactive)
48 | Cc1ccc(-c2cc(C(=O)N3CCC[C@H]3CO)cc(S(=O)(=O)N3CCOCC3)c2)s1 | -0.348 (inactive) | 1.18 | -0.415 (inactive)
49 | CCOC(=O)c1nn(CC)c2c1CN(C(=O)Cn1nc(-c3ccccc3)c3ccccc3c1=O)CC2 | -0.0607 (inactive) | 0.472 | 0.925 (inactive)
50 | CCOC(=O)c1nn(CCc2ccccc2)c2c1CN(C(=O)CCc1nc3ccccc3s1)CC2 | -0.261 (inactive) | 0.0715 | 0.345 (inactive)
51 | COc1ccc(-c2cc3c(n(C)c2=O)CCN(C2CCSC2)C3)c2ccc(C)nc12 (stereo unspecified) | -0.852 (inactive) | -0.332 | 1.09 (inactive)
52 | COc1ccc(CNC(=O)c2cc(NCc3nc[nH]c3C)cc(S(=O)(=O)N3CCCC3)c2)cc1 | -0.477 (inactive) | -0.812 | 0.755 (inactive)
53 | Cc1nnc(CN(C)C(=O)c2cc(-c3ccc(C)s3)cc(S(=O)(=O)N3CCOCC3)c2)o1 | -0.234 (inactive) | -0.11 | 0.29 (inactive)
54 | COC(=O)c1c(NC(C)=O)c2cc(NC3CCOCC3)cnc2n1CCc1ccc(OC)cc1 | -0.209 (inactive) | 0.565 | 0.445 (inactive)
55 | Cn1nc(C(=O)N2CCCCCC2)c2c1CCC(NCc1ccc(C(F)(F)F)cc1)C2 (stereo unspecified) | -0.174 (inactive) | -0.22 | 1.12 (inactive)
56 | COC(=O)CCN1CC(OCc2ccncc2)CN(C(=O)Cc2c(F)cccc2Cl)CC1=O (stereo unspecified) | -0.399 (inactive) | 0.103 | 1.43 (inactive)
57 | COC(=O)c1c(NC(=O)C2CCCO2)c2cc(NCc3ccccn3)cnc2n1CCc1ccccc1 (stereo unspecified) | -0.44 (inactive) | -0.0393 | -0.87 (inactive)
58 | COc1cc(/C=C/CN2CC(=O)N(C(C)C)CC(OCc3noc(C)n3)C2)ccc1O (stereo unspecified) | -0.167 (inactive) | -0.562 | -1.32 (inactive)
59 | C[C@@H](O)[C@@H]1NC(=O)[C@@H]2C[C@H](NCc3cc4ccccc4s3)CN2C1=O | -0.64 (inactive) | -0.73 | -0.615 (inactive)
60 | Cc1ncsc1CCn1nc(C(=O)NC2CC2)c2c1CCN(C(=O)C1Cc3ccccc3O1)C2 (stereo unspecified) | -0.25 | 4.81 | -0.18 (inactive)
61 | CC(C)N1C(=O)N(C)C2(CCN(Cc3ccc4c(c3)Cc3ccccc3-4)CC2)C1=O | -0.247 (inactive) | -0.55 | 0.225 (inactive)
62 | CC(C)[C@@H]1NC(=O)[C@@H]2C[C@H](NC(=O)c3cc(C(C)(C)C)nn3C)CN2C1=O | 0.0639 (inactive) | 0.0296 | -0.355 (inactive)
63 | CN(C)C(=O)c1nn(Cc2ccccc2)c2c1CN(C(=O)C1CC(=O)Nc3ccccc31)CC2 (stereo unspecified) | -0.404 (inactive) | -0.253 | 0.725 (inactive)
64 | COc1ccc(CN2C(=O)N(C)C3(CCN(Cc4nc(-c5ccccc5)cs4)CC3)C2=O)cc1 | -0.259 (inactive) | -0.0505 | -0.2 (inactive)
65 | O=C1N[C@H](CO)C(=O)N2CCN(C(=O)c3ccc(F)cc3)C[C@H]12 | 1.91 (inactive) | -0.948 | -0.325 (inactive)
66 | CC[C@@H]1NC(=O)[C@H]2CN(CCC(C)C)CCN2C1=O | 0.225 (inactive) | 0.0851 | -0.555 (inactive)
67 | CN(C)C1CCN(C(=O)c2cc(-c3ccccc3)cc(S(=O)(=O)N3CCSCC3)c2)C1 (stereo unspecified) | 0.666 (inactive) | 0.00446 | 0.465 (inactive)
